Several values for one entry are separate records, joined by “and”; a condition that tells them apart may be missing. Equal entries are not always repeated. Records with an inconclusive call do not appear. A number with no mark means an inactive call. Activity calls are given as the source filed them. The call rests on the fitted dose curve; in most records, active means well fitted inhibition curve with a large enough effect; inconclusive means small, poorly fitted or top-dose-only effect, or effect the other way; inactive means flat fitted curve, though single readings scatter.

Sequence of Thyroid hormone receptor beta (Homo sapiens) (P10828 whole entry, looked up, the tested form may be a part): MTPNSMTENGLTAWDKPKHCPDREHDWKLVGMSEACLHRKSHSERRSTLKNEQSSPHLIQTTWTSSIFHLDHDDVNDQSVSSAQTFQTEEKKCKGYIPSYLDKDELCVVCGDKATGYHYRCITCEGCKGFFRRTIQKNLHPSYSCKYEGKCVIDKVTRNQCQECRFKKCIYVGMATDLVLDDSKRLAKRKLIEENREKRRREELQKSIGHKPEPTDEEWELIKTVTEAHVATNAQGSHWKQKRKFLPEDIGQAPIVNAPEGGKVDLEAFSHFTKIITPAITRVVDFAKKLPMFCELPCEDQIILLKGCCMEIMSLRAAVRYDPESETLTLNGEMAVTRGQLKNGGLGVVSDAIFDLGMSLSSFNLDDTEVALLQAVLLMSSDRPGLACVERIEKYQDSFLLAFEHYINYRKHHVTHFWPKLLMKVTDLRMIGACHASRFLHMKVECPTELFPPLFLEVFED

This assay concerns the target Thyroid hormone receptor beta (Homo sapiens) (UniProt P10828). Description: Concentration Response Confirmation Assay for Inhibitors of the Interaction of Thyroid Hormone Receptor and Steroid Receptor Coregulator 2, Fluorescein Fluoroprobe. As to conditions: TRbeta LBD / fluorescein-SRC2 peptide, fluorescence polarization, 5 h; series mostly up to 92.2 µM; activity, negative = inhibition: at the top concentration. The text has this: NIH Molecular Libraries Probe Production Network [MLPCN] NIH Chemical Genomics Center [NCGC] MLPCN Grant: DK058080 Assay Provider: R. Kip Guy, St. Jude Children's Research Hospital NCGC Assay Overview: Thyroid receptor (TR) regulates many homeostatic processes including basal metabolism, cardiovascular function, body weight, and lipid trafficking. TR modulators are potential therapeutics for obesity and hyperlipidemias but current thyroid analogs have undesirable side effects, particularly cardiac stimulation. To identify inhibitors that specifically prevent the interaction of TR with the steroid receptor coregulator 2 (SRC2), a fluorescence polarization assay was screened (Arnold et al., 2006). This assay detects interaction of the ligand-binding domain of human TRbeta with a fluorescein labeled SRC2 peptide, corresponding to a 20 amino acid region of the nuclear receptor interaction domain. Small molecule inhibitors that block the interaction of TR and SRC2 are detected by a decrease in fluorescence polarization. This assay is a confirmation assay for AID 1469. Arnold, L. A.; Estebanez-Perpina, E.; Togashi, M.; Shelat, A.; Ocasio, C. A.; McReynolds, A. C.; Nguyen, P.; Baxter, J. D.; Fletterick, R. J.; Webb, P.; Guy, R. K. A high-throughput screening method to identify small molecule inhibitors of thyroid hormone receptor coactivator binding. Sci STKE 2006, p 13.
NCGC Assay Protocol Summary: Five uL/well 0.6 uM TRbeta and 20 nM SRC2 Fluorescein in protein buffer (20mM Tris hydrochloride, 100mM NaCl, 10% glycerol, 1mM EDTA, 0.01% NP-40, 1mM DTT, 1uM T3 and 5% DMSO) was dispensed into black solid 1536-well plates (Grenier) using a solenoid-based dispenser. Following transfer of 23 nL compound or DMSO vehicle by a pin tool, the plates were centrifuged 15 s at 1000 RPM and incubated 5 hr at ambient temperature. The plates were read by an Envision (Perkin Elmer) to detect fluorescence polarization of SRC2 Fluorescein (480 nm excitation and 535 nm emission). Data were normalized to unbound (all components except TRbeta) and bound SRC2 Fluorescein controls. In this assay, we provide % activity data for each concentration as well as potencies for the active compounds. Keywords: NIH Roadmap, MLPCN, MLI, MLSMR, qHTS, NCGC, qHTS, thyroid hormone receptor, steroid receptor coactivator, fluorescence polarization
Consider `Cc1nc2ccccc2n2c(O)c(CC(=O)O)cc12`, for which the Potency was 8.91 µM (active).
Consider `CCOc1cc(N2CCOCC2)c(OCC)cc1NC(C)C(=O)N1CCN(CC)CC1` (stereo not given), for which the “activity, negative = inhibition” value was -2.81%.
Turning to `Cn1cc[nH]c1=S`, the “activity, negative = inhibition” value is 2.33%.
For the molecule `COc1ccc(-c2nc(CS(=O)CC(=O)NCc3ccccn3)c(C)o2)cc1` (stereo not given), the Potency is 35.5 µM (active).
In the case of `Cn1c(=O)[nH]c2nnc(-c3ccc(Cl)c(Cl)c3)nc2c1=O`, the “activity, negative = inhibition” value is 1.24%.
In the case of `N/C(Cc1cccc2ccccc12)=N\OC(=O)c1cccs1`, the activity, negative = inhibition was -6.32% [at 5.76 µM].
Same read-out and setting: next, `Cc1cc(C)cc(OCC(=O)NCCc2nc3ccccc3[nH]2)c1`: -14.2% [at 184 µM].
As for `CC1=NN(Cc2ccccc2)C(=O)C1`, the “activity, negative = inhibition” value was -2.3%.
As for `Cc1cc(N=Cc2c(O)ccc3ccccc23)no1`, the activity, negative = inhibition is 1.5% [at 0.0112 µM].
Turning to `Oc1ccc2ccccc2c1/C=N/c1nc2c(s1)CCCC2`, the Potency was 31.6 µM (active).
Consider `CCCCCCN=CC1=C(O)CC(C)(C)CC1=O`, for which the activity, negative = inhibition is 4.31% [at 0.0112 µM].
`CCCc1cc(=O)[nH]c(=S)[nH]1`: the “activity, negative = inhibition” value was 2.33%.
As for `Cc1cc2c(NC(=O)Nc3ccccc3)cccc2nn1`, the activity, negative = inhibition was -4.49% [at 0.0112 µM].
Consider `CCc1ccc2c(c1)c1nc(C)sc1n2CC`, for which the “activity, negative = inhibition” value is 5.24%.
The same measure, in the same setting: next, `Nc1cc(-c2ccncc2)c[nH]c1=O`: -4.86%; `Cc1cc2ccccc2n1CCNC(=O)C(C)Oc1ccccc1` (stereo not given): 7.35% [at 46.3 µM].
Take `O=c1cc(C23CC4CC(CC(C4)C2)C3)[nH][nH]1`: the “activity, negative = inhibition” value was -7.96%.
For the molecule `CC(=O)c1cccc(NC(=O)COC(=O)c2ccc(S(C)(=O)=O)c([N+](=O)[O-])c2)c1`, the activity, negative = inhibition is -8.61% [at 11.6 µM].
For the molecule `Cc1ccccc1Nc1cc2ccccc2c(=O)[nH]1`, the Potency was 10 µM (active) and 28.2 µM (active).
On to `CC1(C)CC(=O)C(N=Nc2cccc(S(=O)(=O)N3CCOCC3)c2)=C(O)C1`, for which the “activity, negative = inhibition” value was 10.4%.
As to `O=C(O)/C=C/C(=O)Nc1ccc(OC(F)(F)F)cc1Br`, the Potency is 50.1 µM (active).
With `Cc1nnc(SCC(=O)Nc2ccc(N(C)C)cc2)[nH]c1=O`, the “activity, negative = inhibition” value is 6.74% [at 184 µM].
On the same count and under the same terms, next, `Cc1ccc2c(CC(=O)Nc3c(C(=O)c4ccc(F)cc4)oc4ccccc34)coc2c1C`: 22.5% [at 184 µM]; `CN(C(=S)Nc1cccnc1)c1ccc(O)cc1`: 11%.
Take `CS(=O)(=O)c1ccc(C(=O)OCC(=O)NC(=O)C2CCCCC2)cc1[N+](=O)[O-]`: the Potency is 5.01 µM (active).
`CC1(C)C(N(O)C(=O)Nc2ccc(Cl)cc2)N(c2ccc(Cl)cc2)C(=O)N1CC(=O)NN` (stereo not given): the activity, negative = inhibition was -8.24% [at 11.6 µM].
As for `Cc1nc2c3cc(F)ccc3n(Cc3ccccc3F)c2s1`, the “activity, negative = inhibition” value was -12.6% [at 46.3 µM].
As to `Cc1ccc(-c2nc(S(=O)(=O)c3ccc(F)cc3)c(SCC(=O)NCC3CCCO3)o2)cc1` (stereo not given), the “activity, negative = inhibition” value was -8.38% [at 46.3 µM].
For the molecule `Nc1cccnc1Sc1cc(Cl)c(Cl)cc1Cl`, the “activity, negative = inhibition” value was 6.55%.
In the case of `CCCCOc1ccc(C(=O)CCN2CCOCC2)cc1`, the Potency is 3.55 µM (active).
On to `COc1cc(NC(C)CCCN)c2ncccc2c1` (stereo not given), for which the “activity, negative = inhibition” value is -6.93% [at 184 µM].
The same measure, in the same setting: for `CN(CCO)c1nc(N)c2c(N)nc3c(c2c1C#N)CC(=O)N3C1CCCC1` the value was -0.749% [at 11.6 µM]; for `CCOC(=O)c1cnc2nc(NCc3ccc(OC)c(OC)c3)[nH]n2c1=O`, -7.79%.
Same read-out and setting: for `C/C(=C\C(=O)c1ccccc1)Nc1ccc(O)cc1` the value was -2.06% [at 11.6 µM].
Turning to `CCOc1cc(C(c2c(C)[nH][nH]c2=O)c2c(C)[nH][nH]c2=O)ccc1OC(=O)c1cccc([N+](=O)[O-])c1`, the Potency was 15.8 µM (active).
Take `Cc1cccc(S(=O)(=O)c2cn(Cc3ccccc3)c3cc(N4CCC(C)CC4)c(F)cc3c2=O)c1`: the “activity, negative = inhibition” value was -4.12% [at 184 µM].
Regarding `O=c1[nH]c(Nc2ccccc2)cc2ccccc12`, the Potency was 25.1 µM (active).
On to `Cn1c(CCN2CCCCC2)nc2cc(NS(=O)(=O)c3ccc(Cl)cc3)ccc21`, for which the activity, negative = inhibition was -6.74% [at 0.0112 µM].
As to `CN1CCc2ccc3c4c2[C@]1(C)Cc1cccc(c1-4)OCO3`, the Potency is 44.7 µM (active).
`CCN(CC)S(=O)(=O)c1cccc(N=NC2=C(O)CCCC2=O)c1`: the activity, negative = inhibition is -3.56% [at 0.0112 µM].

The values above are taken from PubChem BioAssay AID1570 (National Center for Advancing Translational Sciences (NCATS), 2009).
